Bioassay records as filed in PubChem BioAssay.
An excerpt weighted towards active compounds, which were near 27% of everything screened.
Cav3 T inh: Cav3.2 calcium influx blockers – cell-based, Fluo-4 calcium fluorescence, FDSS, MLSMR library, primary screen; actives 4% (n = 100,000); Cav3.2-expressing cells; active compounds read low; Voltage-dependent T-type calcium channel subunit alpha-1H (Homo sapiens), O95180; B-score at 10 µM;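 active = single-dose well whose peak fluorescence ratio is a statistical outlier from its plate by either plate-standardised score or position-corrected B-score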
CYP2C9 activ: human CYP2C9 activators, primary screen, biochemical, luminescence. Cytochrome P450 2C9 (Homo sapiens), P11712. recombinant CYP2C9, luciferin-H conversion; active compounds read high; factor 1 = untreated enzyme, 0 = blocked. activation factor at 5 µM. actives 1.4% (n = 96,000). AID 1024, 2008;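 active = activation factor of 2 or more for CYP2C9 at a 5 µM dose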;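 note: 0 = sulfaphenazole-blocked wells and 1 = vehicle-only wells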
CYP2C19 inhib: blockers of cytochrome P450 2C19 activity – biochemical, luminescence, ADME assay, primary screen. CYP2C19 Supersomes, luciferin-H EGE luminescence, 30 min. AID 778, 2007. inhibition, % at 5 µM. actives 21% (n = 96,000);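 active = CYP2C19 inhibition above a set limit at 5 µM in the primary screen, cut at about 50% in these data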;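 note: plate controls were negative control wells for no effect and 2.5 mM tranylcypromine positive control for full effect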
CYP2C19 activ: human CYP2C19 activators, primary screen, biochemical, luminescence. 96,000 tested, under 10 active. AID 1025, 2008. activation factor at 5 µM. recombinant CYP2C19, luciferin-H EGE luminescence; active compounds read high; 0 = fully inhibited enzyme, 1 = untreated enzyme;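 active = activation factor of at least 2 at 5 µM in the primary screen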;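 note: 0 = wells with 2.5 mM tranylcypromine and 1 = vehicle-only wells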
CYP2C9 inh: blockers of cytochrome P450 2C9 activity – biochemical, luminescence, ADME assay, primary screen; inhibition, % at 5 µM; actives 20% (n = 96,000); P11712; AID 777, 2007; CYP2C9 Supersomes, luciferin-H conversion;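 active = blocking of liver enzyme CYP2C9 beyond about 50% at 5 µM, limit read from the data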
* = called active by the depositor; . = no result shown.

SMILES	Cav3 T inh	CYP2C9 activ	CYP2C19 inhib	CYP2C19 activ	CYP2C9 inh
CCCC(=O)N=C1SC2CS(=O)(=O)CC2N1c1ccc(CC)cc1 (stereo unspecified)	.	0.9	-3	1	10
CC(C)(C)C1CCc2[nH]nc(C(=O)O)c2C1 (stereo unspecified)	1.1	1.1	-13	1.1	-13
CCOC(=O)CSc1nc2c(sc(=S)n2Cc2ccco2)c(=O)n1-c1ccc(F)cc1	-2.5	0.3	56*	0.4	72*
Cc1ccc(C)c(NC2=C(Cl)C(=O)OC2OC(=O)c2ccco2)c1 (stereo unspecified)	-0.45	0.4	76*	0.2	58*
Cc1nnc(NC(=O)C(C)Oc2ccc3c(C)cc(=O)oc3c2)s1 (stereo unspecified)	0.54	0.1	12	0.9	94*
CC(C)CCNC(=O)c1onc(CSc2ccccc2)c1C(=O)NCCC(C)C	-2.5	.	.	.	.
COc1ccc2nc(NC(=O)C(NS(=O)(=O)c3cccs3)C(C)C)sc2c1 (stereo unspecified)	-0.011	0.4	55*	0.4	63*
Cc1nc2c(-c3ccc(F)cc3)c(C)nn2c(C)c1CCC(=O)NCCN1CCOCC1	1.4	1	-2	1	4
COc1ccccc1COCC(O)CNCC1(N2CCCCC2)CCCCC1 (stereo unspecified)	0.87	1	1	1	5
CCOC(=O)C1=C(C)N(C)C(C)=C(C(=O)OCC)C1c1ccccn1	0.17	0.1	50*	0.5	86*
Cc1ccc(N2CN=c3s/c(=C\c4ccccn4)c(=O)n3C2)cc1	-0.47	1	4	1	1
Cc1ccc(-c2nc3ccccn3c2NC(=O)c2ccco2)cc1	0.92	.	.	.	.
COc1ccc(CCNC(=O)Cn2nnc(-c3cccs3)n2)cc1OC	0.59	0.4	20	0.8	56*
CCC(C)Nc1nc(CN2CCOCC2)nc2sc3c(c12)CCC3 (stereo unspecified)	-1.4	0.7	9	0.9	31
COc1cccc(C2(O)CCN(C(=O)C3CC3)CC2)c1	-0.08	1	19	0.8	-4
COc1ccc(C(=O)c2nc3c(n2O)CCCCC3)cc1	0.71	0.9	-14	1.1	14
COc1ccc(-n2c(C)cc(C(=O)Cn3c(NCCO)nc4ccccc43)c2C)cc1	-6.8*	0.4	65*	0.4	63*
CC(C)N1CC=C2C(C#N)=C(N)C(C#N)(C#N)[C@H](c3ccoc3)[C@H]2C1	-4.6*	0.9	24	0.8	6
O=C(c1cccc(OC(F)F)c1)N1CCN(c2ncccn2)CC1	-0.0007	0.3	48	0.5	68*
O=c1[nH]c(SCc2n[nH]c(=S)n2-c2ccccc2)nc2ccccc12	0.052	0.2	73*	0.3	80*
C=CCN1C(=O)NC2(O)C(=O)c3ccccc3C12O (stereo unspecified)	0.42	1	-10	1.1	5
CCOC(=O)N1CCC(NC(=O)CN(C)S(=O)(=O)c2cc3c(cc2Cl)NC(=O)CO3)CC1	0.056	0.4	-4	1	56*
Cc1ccc(CCN2CC(C(=O)NCCCN3CCOCC3)CC2=O)cc1 (stereo unspecified)	0.44	1.1	-9	1.1	-10
O=S(=O)(c1ccc2c(c1)OCCO2)N1CCC(c2nc3ccccc3[nH]2)CC1	0.87	1.6	63*	0.4	-57
Cc1nn(C(C)(C)C)c(OC(=O)c2ccc3c(c2)OCO3)c1S(=O)(=O)c1ccccc1	-2.8	0.2	62*	0.4	83*
SMILES	Cav3 T inh	CYP2C9 activ	CYP2C19 inhib	CYP2C19 activ	CYP2C9 inh
COc1cc(NS(=O)(=O)c2cccc3nsnc23)cc(OC)c1	-3.3	0.5	93*	0.1	45
COc1ccccc1N1CCN(c2cc(=O)n(Cc3ccc(F)cc3)c(=O)[nH]2)CC1	-6.1*	.	.	.	.
Cc1ccc(CNC(=O)CCC(=O)c2cccs2)cc1	0.46	1.3	85*	0.1	-35
Cc1nnc(-c2cnn(-c3ccccc3)c2N)n1Cc1ccc(F)cc1	0.67	0.8	44	0.6	20
COc1ccc(-c2ccnc(-c3ccc(OCCCF)cc3)n2)cc1	-0.2	0.5	20	0.8	51*
COc1cccc(C(=O)NCC(=O)n2nc(C)cc2C)c1	-0.35	1.2	-6	1.1	-19
COc1ccc(-c2csc(NC(=O)CCn3cnc4ccccc4c3=O)n2)cc1OC	-1.9	0.3	85*	0.1	66*
Cc1ccc(-c2nc3sc4c(c3c(=O)n2N)CC(C)(C)OC4)cc1	-0.63	0.9	-16	1.2	10
O=C(c1ccco1)N1CCN=C1SCc1ccc(F)cc1	0.99	0.9	-12	1.1	10
N=c1c[n+](-c2ccc(Cl)cc2)[n-]o1	0.3	1.1	3	1	-7
CN(CC(=O)N1CCc2ccccc21)S(=O)(=O)c1cccc2cccnc12	0.26	1.1	18	0.8	-12
COc1ccccc1Oc1ccc2c(c1)C(=O)N(c1cccc(O)c1)C2=O	-0.37	0.8	18	0.8	20
O=C(CCCOc1ccccc1)Nc1ccc(S(=O)(=O)N2CCOCC2)cc1	-1.8	0.3	55*	0.5	70*
CCc1cc2c(=O)n(Cc3ccco3)c(SCc3c(C)noc3C)nc2s1	-2.9	0.1	51*	0.5	90*
Cc1cccc(-n2c(SCc3cc(=O)n4ccsc4n3)nc3ccccc3c2=O)c1	-3.3	0.5	22	0.8	50
O=C(COC(=O)c1cnccn1)NCc1ccccc1	-0.52	1	2	1	-3
COc1ccc(NC(=S)Nc2ncccc2C)c(OC)c1	-0.14	0.9	76*	0.2	14
O=c1c2[nH]c3ccc(F)cc3c2ncn1CCCn1ccnc1	1.5	0.2	64*	0.4	80*
O=C(CCc1ccccc1)Nc1nc2nc(-c3ccccc3)cc(=O)n2[nH]1	0.044	0.8	0	1	24
Cc1cc(C)cc(NC(=O)C(=O)NCCc2c[nH]c3ccccc23)c1	-1.2	.	.	.	.
CCOC(=O)COc1ccc(/C=C2/SC(=Nc3ccccc3)N(Cc3cccnc3)C2=O)cc1OC	-1.2	0.2	55*	0.4	75*
CC1(c2nnc(-c3ccncc3)o2)CC(c2ccccc2)=NO1 (stereo unspecified)	0.14	.	.	.	.
CCOC(=O)C1=C(C)N=C2SC(C)C(=O)N2C1c1ccc(OC(C)=O)c(OCC)c1 (stereo unspecified)	.	0.4	65*	0.3	63*
O=C(Nc1cnn(Cc2ccc(Cl)cc2)c1)c1ccc([N+](=O)[O-])cc1	-0.79	1	0	1	-3
COc1cccc(-c2[nH]nc3c2C(c2ccoc2)C(C#N)=C(N)O3)c1 (stereo unspecified)	0.08	0.5	87*	0.1	50
